# Bioassay records (PubChem)
# Shown are actives, neighbours in structure and some others; about 6.1% of the full set was active somewhere.
# D1 agonist: Allosteric Agonists of the Human D1 Dopamine Receptor: qHTS; HEK293 T-REx D1 cells, calcium flux, agonist mode; 360,000 compounds, 1% hits; activation, % at 2 µM; D(1A) dopamine receptor (Homo sapiens), P21728; in the data active = activation above about 30%; also: 0% is about no effect
#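 Agonism was scored from calcium flux recorded over 180 s (1 read/s) after pintool compound addition, following a 10-cycle baseline. Cells were inducible force-coupled HEK293 TREx D1, plated overnight at 30 C and loaded with no-wash calcium dye.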
# D3 antag: qHTS of D3 Dopamine Receptor Antagonist: qHTS | D(3) dopamine receptor (Homo sapiens), P35462 | D3R cells, DiscoveRx beta-arrestin luminescence, antagonist mode; stronger effect = lower value | max response, negative = inhibition, % | 360,000 compounds, 2.5% hits | AID 652054, 2013; in the data active = max response below about -50%; inconclusive = no clear call, values can overlap the other calls; also: % is scaled to controls: 0 for no effect and ±100 for the full control effect
# Target sequence (P35462 whole entry, looked up): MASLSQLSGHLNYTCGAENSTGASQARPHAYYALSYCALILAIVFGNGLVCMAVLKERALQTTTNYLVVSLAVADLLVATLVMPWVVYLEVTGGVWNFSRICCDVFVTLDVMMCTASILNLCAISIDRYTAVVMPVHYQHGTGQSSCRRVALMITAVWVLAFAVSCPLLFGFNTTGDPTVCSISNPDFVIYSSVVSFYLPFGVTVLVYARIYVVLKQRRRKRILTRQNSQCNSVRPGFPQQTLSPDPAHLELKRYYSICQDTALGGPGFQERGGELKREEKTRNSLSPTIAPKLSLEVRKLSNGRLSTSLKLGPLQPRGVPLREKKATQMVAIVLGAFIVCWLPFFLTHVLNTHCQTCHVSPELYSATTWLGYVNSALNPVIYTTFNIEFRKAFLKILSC
#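 Cells expressing the human receptor were seeded at 1500 cells/well, incubated overnight at 37 degrees C in 5% CO2, then exposed to library compounds with dopamine controls for 90 minutes at 37 degrees C before luminescent detection.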
# D1 antagonist: Antagonist of Human D 1 Dopamine Receptor: qHTS | activity change, negative = inhibition, % at 10 µM | 360,000 compounds, 3.2% hits | HEK293 TREx D1 cells, calcium flux, dopamine EC80; stronger effect = lower value | D(1A) dopamine receptor (Homo sapiens), P21728; in the data active = activity change below about -30%; also: % is scaled to controls: 0 for no effect and ±100 for the full control effect
#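 Antagonism measured as reduced calcium response to an EC80 dopamine addition following 180 s compound pre-read; cells were inducible HEK293 Trex D1 plated overnight at 30 C, read kinetically at 1 cycle/sec.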
# DRD3 agonist: qHTS of D3 Dopamine Receptor Agonist: qHTS; D3R DiscoveRx beta-arrestin cells, luminescence, 90 min; max activation, %; 410,000 compounds, 0.58% hits; in the data active = max activation above about 30%; also: 0% is about no effect
#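 Agonist mode: compounds and dopamine controls were applied to plated cells for 90 min at 37 degrees C after an overnight attachment at 1500 cells/well. Luminescent read-out followed 30 - 60 minutes at room temperature with DiscoveRx detection reagent.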
# D1 potentiator: Potentiators of Human D1 Dopamine Receptor: qHTS; potentiation, % at 10 µM; D(1A) dopamine receptor (Homo sapiens), P21728; HEK293 TREx D1 cells, calcium flux, dopamine EC20 potentiation; AID 504651, 2011; 360,000 compounds, 0.036% hits; in the data active = potentiation above about 30%; also: 0% is about no effect
# ERG-DNA inh: qHTS for Small Molecule Inhibitors of the ERG Ets/DNA interaction | Potency, µM (series often up to 76.9 µM), inactives show at the top dose FP activity, negative = inhibition, hits mostly inhibitors | AID 624246, 2012 | 370,000 compounds, 0.028% hits | Transcriptional regulator ERG (Homo sapiens), P11308 | fluorescence polarization, His-ERG Ets domain / labelled DNA; active = well fitted inhibition curve with a large enough effect in the polarisation, with a control signal flat; inconclusive = small, poorly fitted or top-dose-only effect, or effect the other way, or a change in a side signal; inactive = no such curve, though single readings can be large or run the other way; the % refers to the polarisation;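 also: polarization taken with two DNA probes labelled with fluorescein and Texas red; potency is read from the fitted curve at half-maximal effect; % of control where 0% means no effect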
#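 His-tagged ERG Ets domain (1 uM in the protein solution; 300mM KCl, 50mM Tris-HCl, 1mM EDTA, 1mM DTT, pH 7.5) received compound, then a probe mix of 5 nM fluorescein-DNA and 100nM Texas-615-DNA. Fluorescence polarization was read for both dyes.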
# * marks the source's active call; other numbers are inactive results; ? = inconclusive; / = no result shown; ! = a repeat was not active.
SMILES,D1 agonist,D3 antag,D1 antagonist,DRD3 agonist,D1 potentiator,ERG-DNA inh
O=C(c1ccc(CSc2ccc(Cl)cc2)cc1)N1CCOCC1,7,17,-26,1,-7,6%
CC(=O)c1nc(N2C(=O)CC(Cc3ccc(C)cc3)C2=O)sc1C (stereo not drawn),0,-20,4,-1,0,-1%
O=C1CCSc2ccc(Cl)cc2N1Cc1cccc(Cl)c1,12,-25,23,-4,-3,-9%
CCN1CCN(c2c(S(=O)(=O)c3ccc(C)c(C)c3)cnc3cc(OC)c(OC)cc23)CC1,0,/,-66*,-15,-8,4%
COc1cccc(NC(=O)OCCN2CCN(Cc3ccccc3)CCC2=O)c1,5,19,6,44*,-5,-12%
COC(=O)c1cccc(N2C(=O)C[C@](Sc3ccc(C)cc3)(C(=O)OC)[C@H]2c2ccccc2)c1,/,135,/,23,/,/
COc1ccc([N+](=O)[O-])cc1N(CC(O)CN(C)C)S(=O)(=O)c1ccccc1 (stereo not drawn),1,5,19,0,0,-2%
CSCCC(c1nc2ccccc2[nH]1)n1c(=O)c(-c2ccco2)nc2ccccc21 (stereo not drawn),/,-1,/,4,/,/
Cc1ccc(N2C(=O)CC(N3CCN(C4CCc5ccccc5C4)CC3)C2=O)cc1 (stereo not drawn),5,-55*,-7,-14,-11,4%
COC(=O)c1c(-c2ccc(C)cc2)csc1NC(=O)Cc1ccc(OC)c(OC)c1,4,93,0,32*,0,1%
O=C(Nc1cccc([N+](=O)[O-])c1)Nc1ccc2c(c1)OCCO2,18,-11,-40*,-6,-7,-3%
CCOc1ccc(NS(=O)(=O)c2ccc(C(=O)N3CC(C)OC(C)C3)cc2)cc1 (stereo not drawn),113*,24,-59*,0,-10,14%
O=C(c1ccc(OC2CCN(CCc3ccccc3)CC2)cc1)N1CCCC(O)C1 (stereo not drawn),0,-8,0,-11,-2,17%
CSc1nnc(C)c(=O)n1COC(=O)COc1ccc2ccccc2c1,3,6,-10,2,-5,-4%
CN(C)CCNC(=O)c1ccc(COc2ccc(Cl)cc2Cl)cc1,95*,-29,-64*,-19,-18,-4%
COc1ccc([C@H]2C[C@@H](n3cc(-c4ccc(F)cc4)nn3)[C@H](O)CN2C(=O)c2cccs2)cc1,/,-4,/,3,/,/
Cc1c(NC(=O)c2cc3c(s2)-c2ccccc2OC3)cccc1[N+](=O)[O-],3,9,-40*,-11,-8,-1%
CCCCCCCCCCCCN1[C@@H](CC(=O)O)c2cc(F)ccc2S1(=O)=O,/,1,/,40*,/,7%
COc1ccc(CN2CCCC(C(=O)N3CCCC3)C2)c(OC)c1 (stereo not drawn),0,-10,4,-15,-1,-4%
CC(C)(C)C(=O)Nc1ccc(Cl)c(-c2nc3ccccc3[nH]2)c1,-3,/,-2,3,0,2%
CCOC(=O)CNC(=O)C1CCCc2c1[nH]c1ccc(Cl)cc21 (stereo not drawn),16,1,-35*,8,-3,-6%
CC(=O)c1ccc(OCCCC(=O)Nc2cc(S(=O)(=O)N(C)C)ccc2C)cc1,9,3,-14,-15,-5,-7%
CCOc1cc(S(=O)(=O)N(Cc2ccccc2)Cc2ccccc2)c(OCC)cc1-n1cnnn1,4,-63*,7,-3,-5,8%
Cc1cc(C)nc(/N=C(\N)Nc2ccc(-c3ccccc3)cc2)n1,34*,3,0,10,-2,3%
Cc1ccc(S(=O)(=O)N=Nc2c(O)[nH]c3ccccc23)cc1C,1,?,1,-5,1,-3%
SMILES,D1 agonist,D3 antag,D1 antagonist,DRD3 agonist,D1 potentiator,ERG-DNA inh
Oc1ccc(Cl)cc1Cc1cc(Cl)ccc1O,111*,37,33,28,13,-1%
COC(=O)C1=NN(C(=O)c2ccc(Br)cc2)C(O)(C(C)(C)C)C1 (stereo not drawn),32*,-25,-5,-11,1,7%
Cc1cc(C)c(C(=O)COC(=O)Cn2c(C)csc2=O)cc1C,3,16,-36*,8,-11,-7%
COc1ccc(CCNC(=O)COc2cc(C)cc3oc(=O)cc(C)c23)cc1,1,11,2,3,-4,4%
COc1cc2oc3ccccc3c2cc1N(CC(=O)N(C)C)S(=O)(=O)c1ccccc1,1,-7,-5,-10,0,7%
O=C(Nc1ccc(-c2noc(-c3cccs3)n2)cc1)c1cccnc1,-1,13,-5,8,-1,-3%
Cc1ccc(S(=O)(=O)NCC(=O)OCC(=O)N2CC(C)OC(C)C2)cc1 (stereo not drawn),/,8,/,7,/,-17%
O=C1CCC/C(=N/NC(=O)c2sc3ccccc3c2Cl)C1,81*,-13,-5,3,-10,24%
COc1cc(OC)cc(C(=O)NC(=S)NNC(=O)[C@H]2C[C@@H]2c2ccccc2)c1,88*,13,-9,8,-3,11%
Cc1nc(N2CCN(c3ccccc3O)CC2)c2c(-c3ccccc3)csc2n1,1,115,13,32*,2,-5%
CN(C)CCNC(=O)NC(=O)c1ccc(Cl)cc1,0,-6,4,-3,-3,-4%
CC(C)Oc1ccc(N2CC(C(=O)Nc3ccccn3)CC2=O)cc1 (stereo not drawn),1,14,-7,2,-7,-3%
CCC(c1nc2ccccc2[nH]1)N(C(=O)C1=NNC(=O)CC1)c1ccccc1 (stereo not drawn),/,42,/,5,/,/
COc1ccccc1CNC(=O)c1cnn(-c2ccc(F)cc2F)c1C1CCN(C(=O)OC(C)(C)C)CC1,0,/,-59*,0,-8,-1%
CCc1ccc(Sc2cc(C(=O)NCCCN3CCCC(C)C3)c3ccccc3n2)cc1 (stereo not drawn),36*,/,-22,-11,0,10%
CC1CCN(C(=O)c2ccc(NS(=O)(=O)c3ccccc3)cc2)CC1,7,-5,-32*,3,-8,11%
O=C(O)/C=C/c1cccc(OCc2ccccc2)c1,-1,?,6,-13,12,10%
O=P(Cc1ccccc1)(c1ccccc1)c1ccccc1,1,4,-25,13,-12,-12%
